This is a sample that favours compounds with a hit; in the whole collection about 2% have one here.
UHRF1 binding – UHRF1 methyl-DNA binding inhibition; hit rate 0.75% among 370,000; UHRF1 binding to methylated oligo, TR-FRET; inhibition, % at 4.4 µM;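 note: UHRF1 SRA domain binding a hemimethylated CpG hairpin DNA probe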
LEDGF integ inh – blocks HIV-1 LEDGF/p75-dependent DNA integration | TR-FRET IN-LEDGF/p75 DNA integration, Eu/Cy5 | inhibition, % at 3.7 µM | hit rate 0.64% among 370,000 | AID 743269;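 active = inhibition above the screen-wide mean plus 3 SD, cut at about 13% in these data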;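 note: signal is the Cy5 over europium emission ratio at 671 and 618 nm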
MBD2 DNA inh – inhibitors of human MBD2 binding to methylated oligonucleotide; Q9UBB5; TR-FRET; inhibition, % at 4.4 µM; hit rate 0.31% among 370,000; AID 686964; in the data active = inhibition above about 13%
Rin1-Abl PPI inh – human Rin1-Abl interaction inhibition; hit rate 0.4% among 360,000; inhibition, % at 7.35 µM; P00519+Q13671; TR-FRET Rin1/Abl binding, biochemical; in the data active = inhibition above about 5%, passing the limit was not always enough
TCR CD3 inh – inhibitors of human TCR-CD3 interaction. TAMRA-labeled TCR probe fluorescence, biochemical. inhibition, % at 9.4 µM. AID 651800. hit rate 0.37% among 360,000; in the data active = inhibition above about 19%;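 note: recombinant mutant TCR 2C K166C tagged with TAMRA read by polarization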
Rin1 Abl conf – confirmation of inhibitors of human Rin1-Abl interaction; shares compounds with Rin1-Abl PPI inh; hit rate 49% among 1,300; AID 602124; inhibition, % at 7.35 µM; TR-FRET Rin1-Abl binding, purified proteins; in the data active = inhibition above about 6.5%
GFP quencher – quenches GFP fluorescence, counter-screen for Rin1-Abl inhibitors; inhibitors/quenchers counterscreen; inhibition, % at 6.75 µM; hit rate 8.5% among 1,300; shares compounds with Rin1-Abl PPI inh; in the data active = inhibition above about 6.5%;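 note: ABL1-eGFP fusion protein alone without its partner RIN1-SBP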
BSA TAMRA ctr – counter-screen for TCR-CD3 interaction inhibitors: BSA probe; shares compounds with TCR CD3 inh; TAMRA-labeled BSA probe fluorescence counterscreen; inhibition, % at 9.4 µM; hit rate 10% among 1,200; AID 652035; in the data active = inhibition above about 23%
TCR-CD3 conf – confirmation of human TCR-CD3 interaction inhibitors | shares compounds with TCR CD3 inh | TAMRA-labeled TCR probe fluorescence binding assay | inhibition, % at 9.4 µM | hit rate 48% among 1,200 | AID 652036; in the data active = inhibition above about 19%
UHRF1 ctr MBD2 – UHRF1 methyl-oligo binding inhibition as MBD2 counter-screen; shares compounds with MBD2 DNA inh; UHRF1 binding to methylated oligonucleotide, TR-FRET; inhibition, % at 4.4 µM; hit rate 25% among 1,000; AID 720530;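 note: UHRF1 SRA domain binding a labeled hemimethylated CpG hairpin DNA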
MBD2 DBD conf – confirmation of human MBD2-DBD methylated oligonucleotide binding inhibitors. hit rate 26% among 1,000. TR-FRET MBD2-DBD binding to methylated oligonucleotide. inhibition, % at 4.4 µM. shares compounds with MBD2 DNA inh; in the data active = inhibition above about 14%
IN multimer up – activates HIV-1 integrase multimerization in LEDGF counter-screen; activation, % at 7.7 µM; TR-FRET HIV-1 integrase multimerization, biochemical; shares compounds with LEDGF integ inh; hit rate 17% among 2,000; in the data active = activation above about 8.9%
TRFRET interf – counter-screen for LEDGF/p75 integration inhibitors: TR-FRET optical interference. shares compounds with LEDGF integ inh. TR-FRET optical interference counterscreen, HIV-1 IN multimerization. inhibition, % at 7.7 µM. 2,000 tested, under 10 active. AID 1053135;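 active = inhibition above the mean over all tested compounds plus 3 SD, which no compound reached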
IN-LEDGF confirm – LEDGF/p75-dependent HIV-1 integration inhibition, confirmation; TR-FRET LEDGF/p75-dependent HIV-1 integration, biochemical; hit rate 36% among 2,000; shares compounds with LEDGF integ inh; inhibition, % at 3.7 µM; in the data active = inhibition above about 14%
Numbers stand for hits; - = inactive; . = not tested or not shown. Cut-off read from the data, not from the text of the source, unless noted: active = inhibition above about 21%; inactive = the rest.

SMILES	UHRF1 binding	LEDGF integ inh	MBD2 DNA inh	Rin1-Abl PPI inh	TCR CD3 inh	Rin1 Abl conf	GFP quencher	BSA TAMRA ctr	TCR-CD3 conf	IN multimer up	TRFRET interf	IN-LEDGF confirm	others
O=Nc1c(O)[nH]c2ccc(F)cc12	-	-	-	-	-	.	.	.	.	.	.	.
C=C1c2cccc(O)c2C(=O)C2C(=O)[C@]3(O)C(=O)C(C(N)=O)C(=O)[C@@H](N(C)C)[C@@H]3[C@@H](O)[C@H]12 (stereo partly drawn)	96	86	90	33	28	-	-	-	-	37	-	52	UHRF1 ctr MBD2=-;MBD2 DBD conf=-
O=c1cc(-c2ccc(O)c(O)c2)oc2c(C3O[C@H](CO)[C@@H](O)[C@H](O)[C@H]3O)c(O)cc(O)c12 (stereo partly drawn)	-	68	-	22	-	37	14	.	.	81	-	90
O=c1cc(-c2ccc(O)c(O)c2)oc2cc(O)c(C3OC(CO)C(O)C(O)C3O)c(O)c12 (stereo not drawn)	-	46	-	27	-	33	8.9	.	.	73	-	91
O=c1cc(-c2ccc(O)cc2)oc2c(O)c(O)c(O)c(O)c12	-	41	-	37	23	48	22	-	38	19	-	92
CC(=O)c1ccc2c(c1)C1C=CCC1C(C(=O)O)N2 (stereo not drawn)	93	90	104	14	49	13	43	.	.	53	-	77
CCOc1ccc(N(CC(=O)Nc2ccc3c(c2)OCCO3)S(=O)(=O)c2c(C)noc2C)cc1	-	-	-	-	-	.	.	.	.	.	.	.
CCOc1cc(/C=C2/C(=O)N(c3ccccc3)N=C2C)ccc1OC(=O)c1ccco1	-	25	-	19	-	-	-	.	.	-	-	-
COCC(=O)OC1CCn2c1nc1c2C(=O)C(C)=C(NC(C)=O)C1=O (stereo not drawn)	-	16	-	18	-	16	-	.	.	-	-	58
CN(CCc1ccccc1)C(=O)c1ccc(NC(=O)Cc2ccc(NC(=O)C3CCCN(C(=O)c4ccccc4)C3)cc2)cc1 (stereo not drawn)	-	-	-	-	-	.	.	.	.	.	.	.
O=C1C(=Cc2ccco2)CCC1=Cc1ccco1	99.8	91.2	102.9	11.9	45.4	16.8	28.9	-	-	14.4	-	92.9	UHRF1 ctr MBD2=96.1;MBD2 DBD conf=53.4
Cn1cnnc1SCC(=O)Nc1ccc(Cl)c(S(=O)(=O)N2CCOCC2)c1	-	-	-	-	-	.	.	.	.	.	.	.
Oc1ccc(/C=N/Nc2ccc(Cl)nn2)c(O)c1O	21	70	-	29	56	27	17	-	55	31	-	62
Cc1ccccc1N=Cc1cccc(O)c1O	.	.	.	-	.	.	.	.	.	.	.	.
O=C1C=CC2=C3c4cc(O)c(O)cc4CC3(O)COC2=C1O (stereo not drawn)	56	90	35	67	88	73	45	-	93	68	-	93
N#C/C(=C\c1ccc(O)c(O)c1)C(=O)Nc1cccc2ncccc12	28	49	21	8.7	72	13	14	-	60	72	-	85	UHRF1 ctr MBD2=-;MBD2 DBD conf=-
O=C1CC2(CCN(C(=O)c3ccccc3F)CC2)Oc2ccccc21	-	-	-	-	-	.	.	.	.	.	.	.
COCc1c(C(=O)OCC(=O)NCCc2ccc(S(N)(=O)=O)cc2)oc2ccccc12	-	-	-	-	-	.	.	.	.	.	.	.
CCCCOCCCNC(=O)C[C@@H]1C(=O)N(Cc2ccc(OC)cc2)/C2=C/CCCCC[C@@]21C(=O)OCC	-	-	-	.	.	.	.	.	.	.	.	.
COC(=O)c1ccc2nc(-c3cccc(Br)c3)c(Cc3cccc(F)c3)n2c1	-	-	-	.	-	.	.	.	.	.	.	.
CCCCCC(=O)NNC(=S)NC(=O)c1cccc([N+](=O)[O-])c1	-	-	-	-	-	.	.	.	.	.	.	.
Cc1onc(-c2ccccc2Cl)c1C(=O)Nc1ccccc1O	-	-	-	-	-	.	.	.	.	.	.	.
CC/C(=N\NC(=O)C1CCCC1)c1ccc(Br)cc1	-	-	-	-	-	.	.	.	.	.	.	.
O=C1C=CC(=O)c2c(O)c(N3CCN(CCOCCO)CC3)c(Br)c(O)c21	40	50	-	39	75	54	25	-	48	99	-	83
O=C(O)CC(C(=O)O)N1C(=O)/C(=C/C=C/c2ccco2)SC1=S (stereo not drawn)	100	89	109	18	-	11	13	.	.	37	-	94	UHRF1 ctr MBD2=92;MBD2 DBD conf=59
SMILES	UHRF1 binding	LEDGF integ inh	MBD2 DNA inh	Rin1-Abl PPI inh	TCR CD3 inh	Rin1 Abl conf	GFP quencher	BSA TAMRA ctr	TCR-CD3 conf	IN multimer up	TRFRET interf	IN-LEDGF confirm	others
COc1ccc(C=C(C#N)C(=O)c2ccccc2)cc1	-	-	-	.	-	.	.	.	.	.	.	.
Cc1ccc(S(=O)(=O)N2C[C@H]3C(=O)C[C@@H](c4ccc(Cl)cc4)N(S(=O)(=O)c4ccccc4C)[C@H]3C[C@H]2c2ccc(Cl)cc2)cc1	-	-	-	-	-	.	.	.	.	.	.	.
COc1ccc(-c2c(Cc3ccccc3)nc(NC(=O)c3ccccc3)n2C)cc1	-	-	-	.	.	.	.	.	.	.	.	.
COc1ccc(Cl)cc1C(=O)NC(=S)Nc1nc(C)cc(C)n1	-	-	-	-	-	.	.	.	.	.	.	.
O=C(CCCCCCN1C(=O)c2ccccc2C1=O)NC1CCCCC1	-	-	-	-	-	.	.	.	.	.	.	.
CCN=c1scc(C)n1/N=C/c1ccc(O)c(O)c1O	-	52	-	20	27	16	12	-	41	20	-	36
CCc1nnc(NC(=O)Cc2c[nH]c3ccccc23)s1	-	-	-	-	-	.	.	.	.	.	.	.

Screening results (PubChem BioAssay)
